{"source": "PubChem BioAssay (EPA / NIEHS)", "note": "Active and inactive are the calls of the source. How the source made its calls: active means hit-call score of the fitted dose curve at least 0.9, where 1 is the maximum; inactive means score below 0.9.", "data": [{"test_system": "SRY-box transcription factor 2 (SOX2) Protein Expression, Deisenroth Lab, SOX2 (gene 6657)", "assay": "CCTE_Deisenroth_DEVTOX-GLR_Pluri_SOX2: CCTE's DevTox GLR-Pluri Assay Evaluation of SRY-box transcription factor 2 (SOX2) Protein Expression, Deisenroth Lab (AID 2284428)", "protocol": "CCTE_Deisenroth_DEVTOX-GLR_Pluri assay is a cell-based, multiplex-readout assay that uses RUES2-GLR, a human pluripotent cell line, with measurements taken at 48 hours after chemical dosing in a 384-well microplateCCTE_Deisenroth_DEVTOX-GLR_Pluri_SOX2 is 1 of 4 assay components calculated from the CCTE_Deisenroth_DEVTOX-GLR_Pluri assay and it measures an the percentage of cells in an pluripotent state. Using a type of inducible fluorescent protein reporter, gain-of-signal activity can be used to understand changes in gene expression with fluorescent microscopy. The percentage of SOX2+ cells are determined by calculating the number of SOX2+ cells divided by the cell count. To generalize the intended target to other relatable targets, this assay component is annotated to the transcription factor intended target family, where the subfamily is SRY-related HMG-box.Data from the assay component CCTE_Deisenroth_DEVTOX-GLR_Pluri_SOX2 was analyzed as 1 assay endpoint. The endpoint is the percent change in the SOX2+ cell population relative to the 0.2% DMSO control in the CCTE_Deisenroth_DEVTOX-GLR_Pluri assay. Furthermore, this assay endpoint can be referred to as a primary readout, because this assay has produced multiple assay endpoints where this one serves as a measure of […].\nAll assay protocols are aligned to the DevTox GLR-Endo assay workflow. Cells are seeded into 384-well microplates for 24 hours prior to initiating differentiation in defined media for a total duration of 48 hours. A total of two chemical exposures are administered in 24-hour intervals during the 48-hour differentiation period. At the assay termination point, cells are fixed and stained with a fluorescent dye demarcating the nucleus. High-content imaging is used to acquire brightfield and fluorescent channel images across 5 fields per well. Cell identification and mean biomarker fluorescence intensities are calculated with image analysis software to determine the total cell counts for viability assessment and the biomarker expression frequency for each lineage-dependent assay. A typical experimental design tests a 10-point concentration series (1 nM - 200 uM) for 28 compounds in single technical replicate. Assay plate controls include non-differentiated pluripotent cells (baseline control), lineage-specific differentiated cells (differentiation control), and DMSO solvent exposed differentiated cells (solvent control). Experiments typically comprise a minimum of four experimental replicates (n=4).", "values": [{"smiles": "CCN(CC)CCNC(=O)c1c(C)[nH]c(/C=C2\\C(=O)Nc3ccc(F)cc32)c1C", "AC50": "0.432 µM (active)"}, {"smiles": "O=C1Cc2cc(CCN3CCN(c4nsc5ccccc45)CC3)c(Cl)cc2N1", "AC50": "4.27 µM (active)"}, {"smiles": "CCCCCN=C(N)N/N=C/c1c[nH]c2ccc(OC)cc12", "AC50": "7.76 µM (active)"}, {"smiles": "O=c1[nH]c(=O)n([C@H]2C[C@H](O)[C@@H](CO)O2)cc1Br", "AC50": "3.42 µM (active)"}, {"smiles": "O=C(c1ccc(F)cc1)C1CCN(CCn2c(=O)[nH]c3ccccc3c2=O)CC1", "AC50": "19.8 µM (active)"}, {"smiles": "Cc1nc2sccn2c(=O)c1CCN1CCC(=C(c2ccc(F)cc2)c2ccc(F)cc2)CC1", "AC50": "16.9 µM (active)"}, {"smiles": "CNC(=O)c1cc(Oc2ccc(NC(=O)Nc3ccc(Cl)c(C(F)(F)F)c3)cc2)ccn1", "AC50": "29.3 µM (active)"}, {"smiles": "COc1cc2c(Nc3ccc(Br)cc3F)ncnc2cc1OCC1CCN(C)CC1", "outcome": "inactive"}, {"smiles": "CC1=C(/C=C/C(C)=C/C=C/C(C)=C\\C(=O)O)C(C)(C)CCC1", "AC50": "1.78 µM (active)"}, {"smiles": "COc1cc2ncnc(Nc3ccc(F)c(Cl)c3)c2cc1OCCCN1CCOCC1", "outcome": "inactive"}, {"smiles": "CN1CCN2c3ccccc3Cc3ccccc3C2C1", "note": "(centres undefined)", "AC50": "24.3 µM (active)"}, {"smiles": "Cc1nc(Nc2ncc(C(=O)Nc3c(C)cccc3Cl)s2)cc(N2CCN(CCO)CC2)n1", "AC50": "0.621 µM (active)"}, {"smiles": "Cc1ccc(NC(=O)c2ccc(CN3CCN(C)CC3)cc2)cc1Nc1nccc(-c2cccnc2)n1", "AC50": "15.7 µM (active)"}, {"smiles": "Nc1cccc2c1CN(C1CCC(=O)NC1=O)C2=O", "note": "(centres undefined)", "AC50": "0.0287 µM (active)"}]}]}
